Measurements from PubChem BioAssay AID1117292 (Broad Institute, 2014).
Results with a measured potency or affinity are listed apart. Inconclusive results are not listed. Activity calls are given as the source filed them.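 How the source made its calls: active means compound whose fitted half-maximal dose for signal loss lies within twice the top dose in every replicate test; inconclusive means tests disagree, or flat partial signal loss or poor fit; inactive means every test inactive, flat, rising or too weak.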

molecular target: Endoplasmic reticulum aminopeptidase 1 (Homo sapiens) (UniProt Q9NZ08); assay: ERAP1 enzyme inhibitors, dose response, biochemical, fluorescence plate reader, dry powder (AID 1117292); conditions: purified ERAP1, Leu-AMC fluorescence, 60 min; series mostly up to 50 µM
Sequence (Q9NZ08 whole entry, looked up): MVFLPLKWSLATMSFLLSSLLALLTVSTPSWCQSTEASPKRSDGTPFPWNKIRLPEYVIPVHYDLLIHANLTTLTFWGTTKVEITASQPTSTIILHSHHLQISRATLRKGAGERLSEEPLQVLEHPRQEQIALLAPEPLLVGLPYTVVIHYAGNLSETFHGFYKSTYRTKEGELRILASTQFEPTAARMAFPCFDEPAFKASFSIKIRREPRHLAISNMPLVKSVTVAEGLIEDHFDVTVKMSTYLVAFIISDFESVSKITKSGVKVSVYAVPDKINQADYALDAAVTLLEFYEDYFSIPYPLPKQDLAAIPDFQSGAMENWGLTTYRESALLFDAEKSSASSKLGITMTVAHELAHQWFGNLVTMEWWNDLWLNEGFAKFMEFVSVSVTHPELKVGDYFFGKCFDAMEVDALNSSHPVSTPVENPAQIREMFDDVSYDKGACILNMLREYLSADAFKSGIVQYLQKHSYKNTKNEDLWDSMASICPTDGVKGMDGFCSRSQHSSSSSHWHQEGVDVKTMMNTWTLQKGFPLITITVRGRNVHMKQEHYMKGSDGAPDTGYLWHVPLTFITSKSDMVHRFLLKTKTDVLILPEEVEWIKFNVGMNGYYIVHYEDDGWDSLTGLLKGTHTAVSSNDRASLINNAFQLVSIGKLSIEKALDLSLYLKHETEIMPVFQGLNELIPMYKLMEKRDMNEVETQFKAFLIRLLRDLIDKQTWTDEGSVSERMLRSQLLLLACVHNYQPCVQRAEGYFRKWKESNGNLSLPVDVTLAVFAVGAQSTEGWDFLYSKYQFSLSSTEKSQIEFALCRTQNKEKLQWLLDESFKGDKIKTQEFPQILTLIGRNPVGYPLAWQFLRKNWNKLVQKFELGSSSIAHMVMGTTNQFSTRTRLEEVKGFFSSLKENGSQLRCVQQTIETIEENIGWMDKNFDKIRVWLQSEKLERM

outcome, inactive:
CC(=O)N1CCN(C(=O)C2(NC(=O)Nc3ccccc3C(F)(F)F)CCCCC2)CC1
CC(=O)N1CCN(C(=O)C2(NC(=O)Nc3ccc(C(C)C)cc3)CCCC2)CC1
Cc1ccc(NC(=O)NC2(C(=O)N3CCN(c4ccccc4)CC3)CCCCC2)cc1
COc1ccc(C(=O)Nc2ccccc2N2CCCCC2)cc1S(=O)(=O)O
COc1ccc(C(=O)Nc2cc(C(F)(F)F)ccc2N2CCCC2)cc1S(=O)(=O)O
COc1ccc(C(=O)Nc2cc(C(F)(F)F)ccc2N2CCCCC2)cc1S(=O)(=O)O
CC(=O)N1CCN(C(=O)C2(NC(=O)Nc3ccc(C(C)C)cc3)CCCCC2)CC1
COc1ccc(C(=O)O)cc1S(=O)(=O)Nc1cc(C(F)(F)F)ccc1N1CCOCC1
O=S(=O)(Nc1cc(C(F)(F)F)ccc1N1CCCCC1)c1cc(Cl)cc(Cl)c1
COc1ccc(C(=O)Nc2cc(F)ccc2N2CCCCC2)cc1S(=O)(=O)O
CC(=O)N1CCN(C(=O)C2(NC(=O)Nc3ccc(F)cc3)CCCCC2)CC1
COc1cccc(NC(=O)NC2(C(=O)N3CCN(C(C)=O)CC3)CCCCC2)c1
COc1ccc(S(=O)(=O)Nc2cc(C(F)(F)F)ccc2N2CCCCC2)cc1
CC(=O)N1CCN(C(=O)C2(NC(=O)Nc3ccccc3F)CCCCC2)CC1
COc1ccc(C(=O)Nc2cc(C(F)(F)F)ccc2N2CCOCC2)cc1S(=O)(=O)O
O=S(=O)(Nc1cc(C(F)(F)F)ccc1N1CCCCC1)c1ccccc1
O=[N+]([O-])c1ccc(S(=O)(=O)Nc2cc(C(F)(F)F)ccc2N2CCCCC2)c([N+](=O)[O-])c1
O=S(=O)(Nc1cc(C(F)(F)F)ccc1N1CCCCC1)c1ccc(C(F)(F)F)cc1
CC(=O)N1CCN(C(=O)C2(NC(=O)Nc3ccc(C)cc3)CC2)CC1
O=[N+]([O-])c1cccc(S(=O)(=O)Nc2cc(C(F)(F)F)ccc2N2CCCCC2)c1
Cc1ccc(NC(=O)NC2(C(=O)N3CCNCC3)CCCCC2)cc1
O=S(=O)(Nc1cc(C(F)(F)F)ccc1N1CCCCC1)c1ccc(Cl)cc1
